# Screening results (PubChem BioAssay)
# Most compounds without a hit are left out; they make up all but 1.1% or so of the library.
# VLA-4 inh: inhibition in human VLA-4 binding assay, primary screen, VLA-4 allosteric modulator project, MLPCN library, flow cytometry, VLA-4 expressing cells | actives 0.2% (n = 330,000) | inhibition, % (about 7 µM as worked out from the volumes in the protocol) | ligand binding flow cytometry; in the data active means inhibition above about 50%
# Target sequence (P13612 whole entry, looked up): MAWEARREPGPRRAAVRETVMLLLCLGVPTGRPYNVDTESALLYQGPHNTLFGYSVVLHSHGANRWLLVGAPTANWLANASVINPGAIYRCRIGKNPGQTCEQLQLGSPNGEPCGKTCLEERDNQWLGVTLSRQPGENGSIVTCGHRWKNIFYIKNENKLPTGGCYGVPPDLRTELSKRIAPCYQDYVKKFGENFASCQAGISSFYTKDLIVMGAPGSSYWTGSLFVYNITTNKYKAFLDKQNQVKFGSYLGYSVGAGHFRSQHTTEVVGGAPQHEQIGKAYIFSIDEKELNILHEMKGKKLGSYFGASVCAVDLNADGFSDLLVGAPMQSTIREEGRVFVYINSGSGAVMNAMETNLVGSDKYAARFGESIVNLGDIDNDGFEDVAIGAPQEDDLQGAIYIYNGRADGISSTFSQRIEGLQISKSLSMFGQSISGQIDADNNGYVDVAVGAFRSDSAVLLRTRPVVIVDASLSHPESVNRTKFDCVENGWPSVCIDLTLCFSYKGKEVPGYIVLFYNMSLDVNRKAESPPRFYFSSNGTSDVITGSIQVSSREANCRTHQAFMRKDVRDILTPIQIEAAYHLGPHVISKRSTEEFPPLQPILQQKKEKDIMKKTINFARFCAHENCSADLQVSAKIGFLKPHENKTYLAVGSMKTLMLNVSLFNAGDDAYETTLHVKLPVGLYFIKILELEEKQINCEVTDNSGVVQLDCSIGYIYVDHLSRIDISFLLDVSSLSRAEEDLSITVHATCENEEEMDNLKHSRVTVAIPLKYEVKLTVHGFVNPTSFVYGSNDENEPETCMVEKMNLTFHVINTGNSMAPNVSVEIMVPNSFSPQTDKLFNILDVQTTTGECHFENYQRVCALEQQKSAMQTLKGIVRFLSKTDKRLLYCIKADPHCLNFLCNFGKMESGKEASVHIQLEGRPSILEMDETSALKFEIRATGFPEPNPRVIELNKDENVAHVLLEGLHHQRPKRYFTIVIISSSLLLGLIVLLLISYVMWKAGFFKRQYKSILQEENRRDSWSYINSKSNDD
# DSG3 Ab inh: inhibitors of pemphigus antibody binding to DSG3, primary screen, biochemical, bead-based, flow cytometry, scFv-GFP. DSG3-coupled beads, scFv-anti-DSG3-GFP binding; stronger effect = lower value. binding (percent of control), % at 10 µM. actives 0.48% (n = 310,000);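 active means binding more than 3 SD below its plate's average and above zero; inconclusive means below that plate limit but binding exactly zero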;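 further: hits lower antibody fragment binding to DSG3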
# AI-2 QS modul: Vibrio harveyi AI-2 quorum sensing modulators, primary screen, JMH597 strain, luminescence/OD600 ratio | Vibrio harveyi JMH597 AI-2 luminescence/OD600 ratio, 9 h; stronger effect = lower value; strain lacks LuxN and CqsS sensors; 0 = neutral-control median | actives 0.4% (n = 300,000) | activity change, % at 7.5 µM; in the data active means activity change below about -75%, passing the limit was not always enough; inconclusive means no clear call, values can overlap the other calls;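 further: luminescence divided by OD600 gain over 9 h not by final OD600 alone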
# NTR1 agonist: agonists of human NTR1, primary screen, imaging, U2OS cells, beta-arrestin-GFP, high content; actives 0.17% (n = 330,000); Neurotensin receptor type 1 (Homo sapiens), P30989; NTR1-U2OS beta-arrestin-GFP spot imaging, agonist mode; AID 493036, 2011; activation, % at 20 µM;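 active means activation at or above 40% of the spot to cytoplasm intensity ratio, with at least 20 cells analyzed; inconclusive means wells under 20 cells, flagged as cytotoxic or low count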;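 further: 0% = DMSO without peptide and 100% = 100 nM NTR1 peptide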
# JMH597 growth rt: Vibrio harveyi growth inhibition, confirmation, counter-screen for AI-2 quorum sensing project, JMH597 strain, OD600 absorbance; actives 1% (n = 750); shares compounds with AI-2 QS modul; 9 h; lacks LuxN and CqsS sensors; growth inhibition, % at 7.5 µM;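 active means every replicate shows growth inhibition above 50%; inconclusive means at least half, but not all, replicates pass that cutoff; inactive means fewer than half of replicates pass it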
# BB721 lum counter: luminescence inhibition in constitutive-on V. harveyi, confirmation, counter-screen for LuxS inhibitor project, strain BB721, luminescence readout | AID 2727, 2010 | inhibition, % at 7.5 µM | actives 95% (n = 750) | Vibrio harveyi BB721 luminescence, 9 h | shares compounds with AI-2 QS modul;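 active means inhibition above about 80% in every replicate, not just on average, limit read from the data; inconclusive means at least half of replicates past the limit, but not all; inactive means fewer than half of replicates past the limit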
# BB721 growth rt: growth inhibition of V. harveyi BB721, confirmation, cytotoxicity control for AI-2 quorum sensing inhibitors, strain BB721, absorbance OD600 | shares compounds with AI-2 QS modul | Vibrio harveyi BB721 growth, 9 h | growth inhibition, % at 7.5 µM | actives 3% (n = 750) | AID 2728, 2010;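 active means every replicate shows growth inhibition above 50%; inconclusive means at least half but not all replicates above 50% inhibition; inactive means under half of replicates above 50% inhibition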
# AI-2 QS JMH597: Vibrio harveyi AI-2 signaling luminescence modulation – JMH597 strain, confirmation. shares compounds with AI-2 QS modul. Vibrio harveyi JMH597 AI-2 quorum sensing luminescence, 9 h; luxN and CqsS knockout, AI-2 only. inhibition, % at 7.5 µM. actives 97% (n = 750);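 active means every replicate shows more than 75% inhibition of signal versus neutral control wells; inconclusive means half to three quarters of replicates exceed 75% inhibition; inactive means fewer than half of replicates exceed 75% inhibition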
# * hit, by the source's call; i = inactive; ? = inconclusive; . = no result shown.
SMILES,VLA-4 inh,DSG3 Ab inh,AI-2 QS modul,NTR1 agonist,JMH597 growth rt,BB721 lum counter,BB721 growth rt,AI-2 QS JMH597
C=C(C)COc1ccc(-c2nc(N)ncc2-c2ccc(OC)cc2)c(O)c1,.,.,6.7,.,.,.,.,.
CC(C)CCNC(=O)CN1C(=O)NC(c2ccccc2)(c2ccccc2)C1=O,0.7,100.3,-91.8*,2.7,7.1,90.2*,7.8,95.3*
CCc1ccc(C(=O)Nc2ccc(OC)c(S(=O)(=O)N3CCOCC3)c2)cc1,-0.3,106.9,26.6,0.9,.,.,.,.
O=C(NCCOc1ccccc1)c1cccc(S(=O)(=O)NCc2ccccc2)c1,-2.2,97.1,-97.0*,1.2,?,98.9*,8.9,99.3*
O=C(NCCOc1ccccc1)c1cc2ccccc2o1,8.4,85.8,-81.7*,-0.1,7.4,87.2*,-6.8,91.9*
O=S(=O)(c1ccc(Br)s1)n1cccn1,11.7,110.2,-91.5*,0.0,18.0,98.1*,-29.9,99.9*
O=c1c2c(-c3ccccc3)csc2nc2c3ccccc3c(NCCN3CCOCC3)nn12,.,101.9,-96.4*,.,76.5*,99.8*,?,99.9*
CC12CCC(=O)N1C(C(=O)Nc1ccc(SC(F)F)cc1)CS2 (stereo unspecified),9.5,101.9,-94.1*,1.1,23.7,95.4*,16.6,95.8*
CCC1(c2ccccc2)NC(=O)N(CC(=O)NCc2ccc(C)cc2)C1=O (stereo unspecified),3.1,88.3,-90.8*,-1.2,-12.9,94.2*,-31.4,96.8*
C=C1CC(COc2ccc3c(C)c(Cl)c(=O)oc3c2)(c2ccccc2)OC1=O (stereo unspecified),.,96.6,.,.,.,.,.,.
COc1cc(N=Nc2ccc(Br)cc2)cc(C=O)c1O,.,98.5,.,.,.,.,.,.
COc1ccc(NC(=O)CCC(=O)Nc2ccc3nc(N4CCOCC4)cc(C)c3c2)c(OC)c1,0.2,.,4.5,-0.5,.,.,.,.
FC(F)Sc1ccc(NC(=S)NCc2ccccc2)cc1,0.4,92.3,-8.9,2.2,.,.,.,.
Cc1occc1C(=O)NCCCc1ccccc1,8.2,102.2,-78.3*,-0.3,18.8,87.3*,11.4,90.7*
COC(=O)[C@@]12CCCCN1[C@H](c1ccc(-c3ccc4c(c3)OCO4)cc1)[C@H]1C(=O)N(C)C(=O)[C@H]12,-0.7,101.9,.,3.2,.,.,.,.
CN(C)S(=O)(=O)c1ccc(NC(=O)CN2CCc3ccccc32)cc1,0.5,93.2,-91.9*,0.3,-16.8,95.5*,-7.6,96.8*
COc1cccc(OCc2cc(C(=O)NCc3ccc4c(c3)OCO4)no2)c1,7.2,98.3,?,2.3,56.3,91.5*,?,96.2*
Cc1ccc(CNc2ccc3c(c2)ncn3C)cc1,6.6,.,-81.9*,4.8,17.5,90.6*,-15.3,94.5*
COc1ccc(C2CC(=O)Oc3cc(C)c(Cl)c(C)c32)cc1 (stereo unspecified),.,103.1,.,9.1,.,.,.,.
CC(C)(C)c1ccc(/C=N/NC(=O)C2CCCC2)cc1,12.5,102.0,-83.2*,7.9,31.5,96.2*,?,97.1*
CC(O)COc1ccc(/C(=N/O)c2ccccc2)cc1 (stereo unspecified),6.8,101.8,-21.6,-0.5,.,.,.,.
O=S(=O)(NCc1ccccc1)c1ccc(NC(=S)NCc2ccco2)cc1,31.3,115.1,-97.4*,3.1,15.8,99.7*,-59.8,99.8*
CCc1ccc(CN2CCC(N3CCC(C(=O)N4CCCC4)CC3)CC2)o1,-104.9,104.2,1.0,0.0,.,.,.,.
Nn1c(SCc2ccc([N+](=O)[O-])cc2)nc2ccccc2c1=O,i,100.3,-96.8*,5.2,-7.9,96.7*,-0.7,97.5*
Brc1cccc(CSc2nnc(-c3ccncc3)o2)c1,0.4,99.3,-85.5*,4.0,14.6,94.9*,6.2,95.8*
SMILES,VLA-4 inh,DSG3 Ab inh,AI-2 QS modul,NTR1 agonist,JMH597 growth rt,BB721 lum counter,BB721 growth rt,AI-2 QS JMH597
Cn1cnc(S(=O)(=O)Nc2ccc(OC(F)(F)F)cc2)c1,6.3,103.9,?,-0.8,1.4,-33.6,-27.1,88.3*
O=C(Cn1cnc2ccccc2c1=O)Nc1ccc(S(=O)(=O)N2CCCC2)cc1,-3.0,74.5,-96.6*,-0.7,-8.7,99.6*,-0.4,99.7*
O=C(NCc1ccc2c(c1)OCO2)Nc1ccc2nsnc2c1,12.1,100.0,-84.8*,0.7,79.0*,97.3*,3.0,99.4*
CC[C@@H]1C=C(C(=O)O)[C@H](c2ccc(Br)cc2)N1S(=O)(=O)c1ccc(C)cc1,29.3,95.8,.,0.1,.,.,.,.
Clc1cccc(CSc2nnc(-c3c[nH]c4ccccc34)o2)c1,8.4,101.3,-87.8*,17.3,22.1,93.1*,21.8,95.3*
CC(C)CC1C(=O)N(Cc2cn(CCC3OCCO3)nn2)CCS(=O)(=O)N1Cc1ccc(-c2cccc(N(C)C)c2)cc1 (stereo unspecified),.,104.1,.,.,.,.,.,.
Cc1cc(C)cc(OCC(=O)N/N=C/c2ccc([N+](=O)[O-])o2)c1,-0.8,90.2,?,3.5,.,.,.,.
Cc1ccc(S(=O)(=O)N/N=C\C=C\c2ccccc2)cc1,-7.3,119.0,-98.1*,0.1,51.2,99.8*,24.7,99.9*
Cc1nn(CC(=O)Nc2nnc(CC(=O)N3CCCC3)s2)c(=O)c2ccccc12,10.7,99.0,4.8,2.2,.,.,.,.
CCCCNC(=O)/C=C/c1cccs1,-7.6,100.2,1.6,-0.1,.,.,.,.
O=C(Cc1ccc(Cl)cc1)N/N=C/c1cccs1,17.9,108.5,?,0.5,25.3,89.2*,17.7,90.2*
CCc1ccc(CN(C)C(=O)c2cc(COc3cccc(C(F)(F)F)c3)on2)nc1,0.2,.,-83.4*,0.5,?,92.1*,?,94.6*
Clc1ccc(OCCn2cnc(Cl)c2Cl)cc1,-3.8,95.8,-83.9*,-0.9,10.8,88.3*,-329.8,92.4*
